Most compounds without a hit are left out; they make up all but 3.3% or so of the library.
LmPK inhibitor: LmPK (Leishmania mexicana) enzyme inhibition; Q27686; purified LmPK, Kinase-Glo ATP luminescence, 1 h; Potency, µM (titrated, usually from 57.5 µM), inactives show top-dose activity change, negative = inhibition, most hits filed as inhibitors; 0.37% of 290,000 active; AID 1721
Target sequence (Q27686 whole entry, looked up): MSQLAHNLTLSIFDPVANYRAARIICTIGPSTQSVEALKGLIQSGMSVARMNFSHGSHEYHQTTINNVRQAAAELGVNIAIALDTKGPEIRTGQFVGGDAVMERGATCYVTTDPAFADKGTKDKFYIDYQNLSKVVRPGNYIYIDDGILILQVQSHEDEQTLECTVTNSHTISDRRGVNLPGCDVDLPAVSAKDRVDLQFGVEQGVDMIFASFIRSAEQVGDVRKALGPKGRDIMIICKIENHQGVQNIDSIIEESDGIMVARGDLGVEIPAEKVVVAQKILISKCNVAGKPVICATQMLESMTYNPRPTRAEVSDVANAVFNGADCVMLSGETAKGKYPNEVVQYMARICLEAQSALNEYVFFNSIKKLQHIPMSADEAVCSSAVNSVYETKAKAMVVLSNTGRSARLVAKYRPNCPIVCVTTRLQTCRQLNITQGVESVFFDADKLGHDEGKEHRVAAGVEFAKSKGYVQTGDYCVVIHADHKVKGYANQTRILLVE
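Purified LmPK (0.1 nM) with 0.5 mM PEP and 0.1 mM ADP in imidazole buffer pH 7.2 with MgCl2/KCl, 1 h at room temperature. ATP formed was read by luciferase luminescence and normalized to no-enzyme and uninhibited controls.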
Sm TGR inh: inhibitors of Schistosoma mansoni thioredoxin glutathione reductase; purified TGR, DTNB reduction, TNB absorbance 405 nm; Potency, µM (top dose mostly 114 µM), inactives show at the top dose activity change, negative = inhibition, hits mostly inhibitors; 3% of 360,000 active; AID 485364; also: nearly all actives have a fitted effect of over 60% in size
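TGR 20 nM + NADPH 100 uM (dispensed conc.), cpd preinc 15 min RT; start with NADPH (500 uM addition) then DTNB (15 mM addition). Kinetic TNB absorbance, 405 nm filter. Four-parameter Hill fit across titration.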
TbPYK inhibitor: T. brucei pyruvate kinase inhibition | Potency, µM (series often up to 76.8 µM), inactives show at the top dose activity, negative = inhibition, usual class: inhibitors | 0.12% of 410,000 active | AID 624173 | TbPYK enzyme, Kinase-Glo Plus ATP luminescence, 45 min; also: nearly all actives have a fitted effect of over 50% in size
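Screened from lowest to highest concentration, compounds were pinned into TbPYK/substrate mixtures, and ADP (130 uM final) was added. Plates sat at room temperature for 45 min prior to Kinase-Glo Plus detection by luminescence.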
Giardia FBPA inh: blocks Giardia fructose-bisphosphate aldolase activity; A8B2U2; purified Giardia FBPA; Potency, µM (series often up to 59.6 µM), for inactives: top-dose activity, negative = inhibition, hits mostly inhibitors; 0.71% of 290,000 active; AID 2451; also: nearly all actives have a fitted effect of over 55% in size
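40 nM FBPA preincubated 10 min at RT with compound (up to 57.5 uM final), then substrate plus GAPDH/TPI/NAD/arsenate coupling and diaphorase/resazurin added. Fluorescence read after 20 min at RT, 525/598 nm.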
RE007 growth inh: less growth of the S. pombe RE007 Vpr strain | 0.21% of 360,000 active | S. pombe RE007 Vpr strain, BacTiter-Glo ATP luminescence, 24 h | Potency, µM (titrated, usually from 92.2 µM), inactives show at the top dose activity change, negative = less growth, hits mostly inhibitors; active = well fitted falling curve with a large enough effect; inconclusive = small, poorly fitted or top-dose-only effect; inactive = no such curve, though single readings can be large or run the other way; also: nearly all actives have a fitted effect of over 50% in size
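Fission yeast strain RE007, carrying one chromosomally integrated HIV-1 vpr copy, was seeded at OD 0.01 in PMG+AL medium with 23 nL pinned compound. After 24 h at 30 °C and 99% humidity, viability was read by BacTiter-Glo luminescence.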
Numbers without * were called inactive; [ ] = remark or other dose. Unless noted, calls follow the shape of the dose curve; as a rule, active = well fitted curve in the direction sought with a large enough effect; inconclusive = small, poorly fitted or top-dose-only effect, or another doubt; inactive = no such curve, though single readings can be large; an effect the other way counts as inactive or inconclusive. % is scaled to controls: 0 for no effect and ±100 for the full control effect; potency is read from the fitted curve at half-maximal effect.

`CC(C#N)On1c(SC(C)C#N)nc2ccccc2c1=O` (stereo unspecified) gave LmPK inhibitor -1%, Sm TGR inh -6%, TbPYK inhibitor 1%, Giardia FBPA inh -4% and RE007 growth inh -8%.
`Cc1occc1-c1nnc(SCC(=O)N2CCCCC2)n1C` gave Sm TGR inh -2%, TbPYK inhibitor 1% and RE007 growth inh 7%.
For C#CC(=O)N(c1cccc(OC)c1)C(C(=O)NC1CCCC1)c1cccs1 (stereo unspecified) the results were LmPK inhibitor 0%, Sm TGR inh 7.9µM*, TbPYK inhibitor -3%, Giardia FBPA inh -1% and RE007 growth inh 10%.
Screening Cc1ccc(NC(=O)CCn2cccc2)cc1F returned LmPK inhibitor 5%, Sm TGR inh inconclusive, TbPYK inhibitor 7%, Giardia FBPA inh 2% and RE007 growth inh -9%.
Screening COc1ccccc1CNC(=O)c1cc2sccc2n1Cc1ccc(F)cc1 returned Sm TGR inh 6% and TbPYK inhibitor 7%.
For COCCN1CCn2c(nc3cc(NC(=O)Cn4nc(C)c5ccccc5c4=O)ccc32)C1 the results were LmPK inhibitor 1%, Sm TGR inh 25µM*, TbPYK inhibitor -5%, Giardia FBPA inh -3% and RE007 growth inh 10%.
CSc1ccc(/C=N/NC(=O)c2cccc(O)c2)cc1 was read as LmPK inhibitor 8.9µM*, Sm TGR inh -9%, TbPYK inhibitor -11%, Giardia FBPA inh -2% and RE007 growth inh 9%.
Screening CCOC(=O)COc1ccc(/C=C2\C(=O)NC(=S)N(c3ccc(OC)cc3)C2=O)cc1OC returned LmPK inhibitor 15%, Sm TGR inh 14µM*, TbPYK inhibitor inconclusive, Giardia FBPA inh -3% and RE007 growth inh 9%.
CCCN(CC1CC1)C(=O)CCc1nnc(CCc2c[nH]c3ccccc23)o1 was read as LmPK inhibitor -6%, Sm TGR inh 0%, TbPYK inhibitor 5%, Giardia FBPA inh -2% and RE007 growth inh -9%.
For Cc1ccc(/C=C/C(=O)O)cc1S(=O)(=O)N(C)CCO the results were LmPK inhibitor 2%, Sm TGR inh 22µM*, TbPYK inhibitor 39%, Giardia FBPA inh 2% and RE007 growth inh -1%.
For CCNC(=O)NC(=O)C(C)OC(=O)[C@H](C)NS(=O)(=O)c1c(C)c(C)cc(C)c1C (stereo partly specified) the results were LmPK inhibitor -3%, Sm TGR inh -4%, TbPYK inhibitor 1%, Giardia FBPA inh 1% and RE007 growth inh 9%.
For COc1cccc(NC(=O)CCCn2c(=O)[nH]c3ccccc3c2=O)c1 the results were LmPK inhibitor 0%, Sm TGR inh -23%, TbPYK inhibitor 0%, Giardia FBPA inh 4% and RE007 growth inh 5%.
Oc1c(CNc2ccccc2)cc(COCc2ccccc2)c2cccnc12 was read as Sm TGR inh 2.8µM* and TbPYK inhibitor -3%.
For O=S(=O)(c1cnc(Cl)c(Cl)c1)N1CCc2ccccc21 the results were LmPK inhibitor 3%, Sm TGR inh 4µM*, TbPYK inhibitor 3%, Giardia FBPA inh -18% and RE007 growth inh 30%.
For COc1ccc(S(=O)(=O)CCC(=O)Nc2c(C)cccc2C)cc1 the results were LmPK inhibitor -1%, Sm TGR inh 40µM*, TbPYK inhibitor -9%, Giardia FBPA inh 9% and RE007 growth inh -4%.
Cc1cc(C(=O)CSc2nn(-c3ccccc3)c(=S)s2)c(C)n1Cc1ccco1 was read as LmPK inhibitor -4%, Sm TGR inh -23%, TbPYK inhibitor -2%, Giardia FBPA inh -2% and RE007 growth inh 5%.
Screening Cc1ccc(S(=O)(=O)Cn2nnnc2CN(Cc2ccco2)Cc2cccs2)cc1 returned LmPK inhibitor 7%, Sm TGR inh 45µM*, TbPYK inhibitor 4%, Giardia FBPA inh -8% and RE007 growth inh -15%.
Screening Cc1ccc(C(O)c2ncc(-c3ccc(F)cc3)[nH]2)cc1F (stereo unspecified) returned TbPYK inhibitor -7% and RE007 growth inh -30%.
Screening CCOC(=O)COn1c(=O)c(-c2cccs2)[n+]([O-])c2ccccc21 returned LmPK inhibitor 0%, Sm TGR inh 20µM*, TbPYK inhibitor -4%, Giardia FBPA inh -27% and RE007 growth inh -8%.
For COc1ccc2[nH]c(=O)c(CN(Cc3ccco3)Cc3nnnn3Cc3ccccc3)cc2c1 the results were LmPK inhibitor -3%, Sm TGR inh 35µM*, TbPYK inhibitor -9%, Giardia FBPA inh -24% and RE007 growth inh -9%.
For O=C1N/C(=C\c2ccc(O)cc2)C(=O)c2ccccc21 the results were LmPK inhibitor 10µM*, Sm TGR inh inconclusive, TbPYK inhibitor inconclusive, Giardia FBPA inh inconclusive and RE007 growth inh -27%.
COC(=O)Cn1c(C)nc([N+](=O)[O-])c1Br was read as LmPK inhibitor 9%, Sm TGR inh 6.3µM*, TbPYK inhibitor 6%, Giardia FBPA inh 3% and RE007 growth inh 43%.
CC1(C)CC(=O)C(CC2=C(O)CC(C)(C)CC2=O)C(=O)C1 was read as LmPK inhibitor 8%, Sm TGR inh 24%[11.4 µM], TbPYK inhibitor -22%, Giardia FBPA inh -13% and RE007 growth inh 13%.
For O=C(Cc1ccc(O)cc1)N/N=C/c1cccs1 the results were LmPK inhibitor -1%, Sm TGR inh 0%, TbPYK inhibitor 2%, Giardia FBPA inh 0% and RE007 growth inh -8%.
For CCCc1nc2c(s1)CCc1onc(-c3ccc(Br)cc3)c1-2 the results were TbPYK inhibitor -2% and RE007 growth inh 6%.
`CCOC(=O)CN1C(=O)S/C(=C/c2ccc(C)o2)C1=O` gave LmPK inhibitor 2%, Sm TGR inh 40µM*, TbPYK inhibitor -3%, Giardia FBPA inh -29% and RE007 growth inh -6%.
For CCOCc1cc(CN2CCN(c3cccc(Cl)c3)CC2)c(O)c2ncccc12 the results were Sm TGR inh -32% and TbPYK inhibitor 3%.
For O=C(O)CN1C(=O)c2cccc3c(Br)ccc1c23 the results were LmPK inhibitor -1%, Sm TGR inh -33%, TbPYK inhibitor -1%, Giardia FBPA inh 17% and RE007 growth inh 10%.
`COc1ccc(CN(CC2CCCO2)S(=O)(=O)c2ccc(C(=O)O)cc2)cc1OC` (stereo unspecified) gave LmPK inhibitor 3%, Sm TGR inh -1%, TbPYK inhibitor 8%, Giardia FBPA inh 16% and RE007 growth inh 20%.
